Rows were chosen to be rich in hits. Some 6% of all compounds tested hit in one or more screens of this group.
DRD3 agonist = agonists of human D3 dopamine receptor | D3R DiscoveRx beta-arrestin cells, luminescence, 90 min | max activation, % | actives 0.58% (n = 410,000); in the data active = max activation above about 30%; note: 0% is about no effect
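Cells at 1500/well, incubated overnight, then treated with pinned compounds (dopamine as control) for 90 min at 37 degrees C. DiscoveRx reagent added for 30 - 60 minutes at room temperature; luminescence read.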
D1 ag = agonists of human D1 dopamine receptor | HEK293 T-REx D1 cells, calcium flux, agonist mode | activation, % at 2 µM | actives 1% (n = 360,000) | AID 504660; in the data active = activation above about 30%; note: 0% is about no effect
Target sequence (P21728 whole entry, looked up): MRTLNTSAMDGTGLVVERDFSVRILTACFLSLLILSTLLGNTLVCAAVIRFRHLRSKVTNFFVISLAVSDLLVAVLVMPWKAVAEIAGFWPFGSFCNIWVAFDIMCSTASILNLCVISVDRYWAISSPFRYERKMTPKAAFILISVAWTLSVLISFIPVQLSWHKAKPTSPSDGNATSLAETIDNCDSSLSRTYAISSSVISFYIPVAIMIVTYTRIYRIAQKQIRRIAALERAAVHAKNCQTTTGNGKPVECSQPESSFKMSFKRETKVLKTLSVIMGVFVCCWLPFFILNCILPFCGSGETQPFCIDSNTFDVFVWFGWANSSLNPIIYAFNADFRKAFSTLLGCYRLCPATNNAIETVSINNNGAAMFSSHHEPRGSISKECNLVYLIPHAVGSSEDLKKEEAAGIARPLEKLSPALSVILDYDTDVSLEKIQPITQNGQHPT
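Tetracycline-induced HEK293 TREx D1 cells, force-coupled to calcium signalling, were dye-loaded with a no-wash calcium kit. Compound was pin-added after a 10 s baseline. Fluorescence was read kinetically at 1 cycle/s for 180 s, with calcium rises flagged as agonism.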
Chronic BCR inh = chronic active BCR signaling inhibition; ABC-DLBCL IkBa-CBG/CBR reporter, luminescence ratio, 4 h; actives 0.05% (n = 340,000); Potency, µM (top dose mostly 46.1 µM), for the others: at the highest dose activity change, negative = inhibition, usual class: inhibitors; active = well fitted inhibition curve with a large enough effect in the signal ratio, with a control signal flat, not every such curve was filed as active; inconclusive = small, poorly fitted or top-dose-only effect, or effect the other way, or a change in a side signal; the % refers to the signal ratio;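 note: potency is the fitted concentration of half-maximal effect; plate controls were basal doxycycline-induced cells for no effect and cells given 10 µM MG132 for full effect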
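Concentration-response series (up to 46 uM) were applied to TMD8 dual-reporter cells for 4 h at 37C with doxycycline. Green/red ratio, after filter-overlap correction, defined %Activity; red signal alone was normalised to basal cells and zero luminescence.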
D1 PAM = human D1 dopamine receptor positive modulation; potentiation, % at 10 µM; actives 0.036% (n = 360,000); HEK293 TREx D1 cells, calcium flux, dopamine EC20 potentiation; in the data active = potentiation above about 30%; note: 0% is about no effect
D1 antagonist = human D1 dopamine receptor antagonism. HEK293 TREx D1 cells, calcium flux, dopamine EC80; hits give low values. activity change, negative = inhibition, % at 10 µM. actives 3.2% (n = 360,000); in the data active = activity change below about -30%; note: % is set by controls: 0 for no effect and ±100 for the full control effect
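After overnight tetracycline induction at 30 C, force-coupled D1 HEK293 cells took up a no-wash calcium dye at room temperature. Compounds were added and monitored 180 s, and the response to EC80 dopamine was then recorded.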
DRD3 antagonist = antagonists of human D3 dopamine receptor; P35462; D3R cells, DiscoveRx beta-arrestin luminescence, antagonist mode; hits give low values; max response, negative = inhibition, %; actives 2.5% (n = 360,000); AID 652054; in the data active = max response below about -50%; inconclusive = no clear call, values can overlap the other calls; note: % is set by controls: 0 for no effect and ±100 for the full control effect
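Cells expressing the human receptor were seeded at 1500 cells/well, incubated overnight at 37 degrees C in 5% CO2, then exposed to library compounds with dopamine controls for 90 minutes at 37 degrees C before luminescent detection.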
Starred values were filed as active, the others as inactive; ! = repeats disagree.

Screening COc1cc2nc(Nc3ccc(C)c(C)c3)nc(N)c2cc1OC returned DRD3 agonist 1, D1 ag 1, Chronic BCR inh inconclusive, D1 PAM -3, D1 antagonist -35*! and DRD3 antagonist 1.
Screening Cc1ccc(NS(=O)(=O)c2cc(C(=O)NCc3ccccn3)ccc2Cl)cc1C returned DRD3 agonist -2, D1 ag 1, Chronic BCR inh -2%, D1 PAM -5, D1 antagonist -31* and DRD3 antagonist -21.
COC(=O)c1ccc(NC(=O)C(C)N2Cc3ccccc3C2=O)cc1 (centres undefined) was read as DRD3 agonist -7, D1 ag -1, D1 PAM 0 and D1 antagonist -9.
For Cc1c(C(=O)OCC(=O)N2c3ccccc3CC2C)oc2ccccc12 (centres undefined) the results were DRD3 agonist -1, D1 ag 1, Chronic BCR inh -1%, D1 PAM 1, D1 antagonist -65* and DRD3 antagonist 27.
COc1ccccc1N1CCN(C(=O)c2ccc3[nH]c4c(c3c2)CC(C)CC4)CC1 (centres undefined) was read as DRD3 agonist 5, D1 ag 0, Chronic BCR inh 19%, D1 PAM -3, D1 antagonist -57* and DRD3 antagonist 2.
O=C(O)c1ccc(CNCc2c(Cl)cccc2Cl)cc1 was read as DRD3 agonist -10, D1 ag 2, Chronic BCR inh 0%, D1 PAM -13, D1 antagonist -51* and DRD3 antagonist -5.
For CN(CC(=O)Nc1cccc(F)c1)C(=O)c1cccc(S(=O)(=O)N2CCN(c3ccccc3)CC2)c1 the results were DRD3 agonist 4, D1 ag 3, Chronic BCR inh 0%, D1 PAM -3, D1 antagonist -5 and DRD3 antagonist 0.
For CCCc1nn2c(=O)cc(COC(=O)c3ccc(NC(=O)COc4ccccc4F)cc3)nc2s1 the results were DRD3 agonist -15, D1 ag 0, D1 PAM 1 and D1 antagonist 3.
Screening CC[C@]12c3[nH]c4cc(-c5ccco5)ccc4c3CCN1C(=O)[C@@H](CC(=O)NCC13CC4CC(CC(C4)C1)C3)C[C@@H]2C(=O)N1CCN(C(=O)C2CC2)CC1 returned DRD3 agonist -46, Chronic BCR inh 4% and DRD3 antagonist -54*.
CCc1n[nH]c(=S)n1/N=C/c1ccc(-c2ccc(Br)cc2)o1 was read as DRD3 agonist 0 and DRD3 antagonist -146*.
For O=C(CSc1nnc(CNC(=O)c2ccccc2)o1)c1ccc(Cl)cc1 the results were DRD3 agonist 3, D1 ag 13, Chronic BCR inh 8%, D1 PAM -7, D1 antagonist -43* and DRD3 antagonist 18.
Screening O=C(O)c1ccccc1C=NNc1ccc([N+](=O)[O-])cn1 returned DRD3 agonist -3 and DRD3 antagonist -2.
O=c1oc2ccccc2c(NC2CCCCC2)c1NS(=O)(=O)c1ccc(F)cc1 was read as DRD3 agonist -2, D1 ag 4, Chronic BCR inh inconclusive, D1 PAM 0, D1 antagonist 3 and DRD3 antagonist 17.
`COc1cc2ccccc2cc1C(=O)Nc1cccc(-c2nc3cc(C)c(C)cc3o2)c1` gave DRD3 agonist 1, D1 ag 1, D1 PAM 0 and D1 antagonist 4.
`CC(C)NC(=O)CN1CCN(c2ncccn2)CC1` gave DRD3 agonist 6, D1 ag 6, Chronic BCR inh 0%, D1 PAM -2, D1 antagonist -1 and DRD3 antagonist -54*.
For COc1ccc(CNC(=O)c2cc(C)nc3ccccc23)cc1OC the results were DRD3 agonist 8, D1 ag 2, Chronic BCR inh 1%, D1 PAM -7, D1 antagonist -13 and DRD3 antagonist -2.
Screening Cc1ccc(C2Nc3cccc4cccc(c34)N2)s1 returned DRD3 agonist -3, D1 ag 3, Chronic BCR inh 10%, D1 PAM -2, D1 antagonist 8 and DRD3 antagonist -61*.
`COc1ccc(-c2ncc(CN3CCC(CO)(Cc4cccc(OC)c4)CC3)cn2)cc1` gave DRD3 agonist 1, D1 ag 39*, Chronic BCR inh -14%, D1 PAM 6, D1 antagonist -1 and DRD3 antagonist -18.
`O=C(NN=C1CCCC1)C1COc2ccccc2O1` (centres undefined) gave DRD3 agonist 43*, D1 ag 2, Chronic BCR inh 4%, D1 PAM 5, D1 antagonist -1 and DRD3 antagonist -7.
Screening COc1cc(Nc2nc3ccccc3nc2NS(=O)(=O)c2ccc([N+](=O)[O-])cc2)cc(OC)c1OC returned DRD3 agonist 2, D1 ag 1, Chronic BCR inh 13%, D1 PAM -20, D1 antagonist -74* and DRD3 antagonist -15.
`COc1ccc(S(=O)(=O)N(CC(=O)N(C)Cc2ccccc2)c2ccc(Cl)cc2)cc1` gave DRD3 agonist 0, D1 ag 9, D1 PAM -4 and D1 antagonist -4.
`CS(=O)(=O)N(CC(=O)N/N=C/c1cc([N+](=O)[O-])ccc1Cl)c1ccccc1` gave DRD3 agonist -9, D1 ag 0, Chronic BCR inh 4%, D1 PAM -10, D1 antagonist -7 and DRD3 antagonist -15.
O=C(NN=Cc1cc(=O)[nH]c(=O)[nH]1)c1ccncc1 was read as DRD3 agonist -6 and DRD3 antagonist -26.
Screening COc1ccc(OC)c(NC(=O)NCCN2CCN(c3ccccc3)CC2)c1 returned DRD3 agonist 5, D1 ag 9, Chronic BCR inh -8%, D1 PAM -7, D1 antagonist -54* and DRD3 antagonist -67*.
Screening O=S(=O)(NCCc1csc(-c2cccc(F)c2)n1)c1cc(F)ccc1F returned DRD3 agonist -18, D1 ag 7, D1 PAM -4 and D1 antagonist -1.
CCN1C(=O)/C(=C\N2CCN(c3ccc(F)cc3)CC2)SC1=S was read as DRD3 agonist 34*, D1 ag 2, Chronic BCR inh inconclusive, D1 PAM -5, D1 antagonist -3 and DRD3 antagonist 58.
Screening O=C(Nc1nnc([C@H]2C[C@H](O)[C@@H](CO)O2)s1)c1cccc(OC(F)(F)F)c1 returned DRD3 agonist -11 and DRD3 antagonist -5.
Screening CCOc1ccc(CN2C(=O)CCC2(C)C(=O)NCc2cccnc2)cc1 (centres undefined) returned DRD3 agonist 4, D1 ag 3, Chronic BCR inh -7%, D1 PAM -8, D1 antagonist -30* and DRD3 antagonist 26.
For O=S(=O)(N/N=C/c1c(F)cccc1Cl)c1ccccc1 the results were DRD3 agonist -3, D1 ag 13, Chronic BCR inh -5%, D1 PAM 7, D1 antagonist -6 and DRD3 antagonist -20.
